These results are taken from PubChem BioAssay.

Records with an inconclusive call do not appear. Activity calls are given as the source filed them.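 The calls were made as follows, unless noted: active = normalized viability below 100% at a tested concentration; inactive = the rest.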

Assay [1] can be described thus: viability loss in pontine glioma line – cell-based, SU-DIPG-XVII, MIPE5.0, CellTiter-Glo, qHTS, dose response (AID 1347060; cut-off not given, nearly all actives have AC50 up to about 26 µM;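 also: cells exposed to compound for 48 hours before viability readout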). The note with it: CellTiter-Glo ATP luminescence.
Assay [2] can be described thus: viability loss in pontine glioma line – cell-based, SU-DIPG-XIII, MIPE4.0, CellTiter-Glo, qHTS, dose response (AID 1347061; cut-off not given, nearly all actives have AC50 up to about 37 µM;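 also: cells exposed to compound for 48 hours before readout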). Conditions: CellTiter-Glo ATP luminescence. A general note: ATP-based viability assays read luminescence as a measure of living cells.
Assay [3] in a line: viability loss in pontine glioma line – cell-based, SU-DIPG-XXV, MIPE5.0, CellTiter-Glo, qHTS, dose response (AID 1347065; cut-off not given, nearly all actives have AC50 up to about 26 µM;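 also: cells exposed to compound for 48 hours before ATP readout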). The note with it: CellTiter-Glo ATP luminescence.
The nature of assay [4]: JHH-DIPG-1 glioma cell viability, MIPE5.0 library, CellTiter-Glo luminescence, qHTS (AID 1347067; cut-off not given, nearly all actives have AC50 up to about 26 µM;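 also: cells exposed to compound for 48 hours before readout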). The note with it: JHH-DIPG-1 glioma viability, CellTiter-Glo ATP luminescence.
The nature of assay [5]: viability loss in pontine glioma line – cell-based, JHH-DIPG-1, MIPE4.0, CellTiter-Glo, qHTS, dose response (AID 1347062; cut-off not given, nearly all actives have AC50 up to about 27 µM;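 also: cells exposed to compound for two days before readout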). The note with it: JHH-DIPG-1 viability, CellTiter-Glo ATP luminescence.
Assay [6] in a line: viability loss in pontine glioma line – cell-based, SU-DIPG-IV, MIPE4.0, CellTiter-Glo, qHTS, dose response (AID 1347063; cut-off not given, nearly all actives have AC50 up to about 30 µM;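 also: compound exposure lasted 48 hours before the viability readout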). Conditions: CellTiter-Glo ATP luminescence.
Assay [7] in a line: viability loss in pontine glioma line – cell-based, SU-DIPG-XIII, MIPE5.0, CellTiter-Glo, qHTS, dose response (AID 1347064; cut-off not given, nearly all actives have AC50 up to about 23 µM;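 also: cells exposed to compound for 48 hours before the viability read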). Conditions: CellTiter-Glo ATP luminescence.
A short description of assay [8]: growth inhibition of DIPG cells – cell-based, MIPE4.0 library, CellTiter-Glo luminescence, qHTS (AID 1347066; cut-off not given, nearly all actives have AC50 up to about 30 µM;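 also: cells exposed to compound for 48 hours before readout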). Conditions: SU-DIPG-VI viability, CellTiter-Glo ATP luminescence.
Assay [9] in a line: growth inhibition of DIPG cells – cell-based, MIPE5.0 library, qHTS (AID 1347068; cut-off not given, nearly all actives have IC50 up to about 30 µM;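 also: cells exposed to compound for 48 hours before viability readout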). Conditions: SU-DIPG-XXV viability.
Assay [10] is described as follows: viability loss with induced miR-34 in A549 – imaging, A549 dox-inducible miR-34, nuclei and caspase counts, primary screen (AID 1347080;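 active = compounds whose cell count with miR-34 switched on is under 0.7 times the count with it off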). Conditions: A549 miR-34 inducible, Hoechst nuclei count, 48 h.
The nature of assay [11]: compounds altering HSF1 focus formation in cells – imaging, Selleck Cancer Library (AID 1347162; in the data active = plate-normalised HSF1 focus index below about 0.46). Conditions: human cells, HSF1 nuclear foci imaging, at 10 µM; SSMD: measured here: HSF1 foci SSMD mean; cell count: measured here: cell number; plate-normalised HSF1 focus index: stronger effect = lower value.
A short description of assay [12]: MELAS cybrid and Rieske KO viability enhancers – cell-based, MELAS cybrids, Rieske KO mouse fibroblasts, CellTiter-Glo, primary screen (AID 1508586;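 active = mean z-score across replicates of 1.96 or higher in either the MELAS or the Rieske mutant cell line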;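 also: z relative to plate mean and SD of compound and empty wells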). Conditions: low glucose.
Assay [13] is described as follows: drug combination growth inhibition, ovarian cancer – cell-based, oncology-focused library, rucaparib conditional, profiling panel (AID 1508598). Conditions: patient-derived ovarian cancer cells, CellTiter-Glo viability, 144 h, stronger effect = lower value.

As for `CC1=C(C(=O)Nc2cc3cn[nH]c3cc2F)C(c2ccc(Cl)cc2F)N=C(c2ccnc(Cl)c2)N1` (centres undefined), the values for the AC50 in [1], in [3] and in assay [4] were 13200 nM (active), 5900 nM (active) and 16600 nM (active), respectively. In addition, the outcome in assay [2] was inactive.
`CCn1nnc2c(N3CCOCC3)nc(-c3ccc(NC(=O)Nc4ccc(C(=O)N5CCN(C)CC5)cc4)cc3)nc21`: the AC50 – broadly, the concentration at which the activity in the assay is half-maximal – is 372 nM (active) in assay [1]; 469 nM (active) in assay [5]; 14.8 nM (active) in assay [6]; 742 nM (active) in [7]; 372 nM (active) in [3]; 166 nM (active) in assay [8]. In [4], the AC50 is 934 nM (active). The IC50 (usually the point on the concentration scale where inhibition reaches its midpoint) in assay [9] was 742 nM (active).
In the case of `O=C(Cc1ccc(-c2ccc(OCCN3CCOCC3)cc2)cn1)NCc1ccccc1`, the AC50 in [1] is 118 nM (active); in assay [5], 59 nM (active); in [6], 11.8 nM (active); in [7], 661 nM (active); in assay [3], 118 nM (active); in [8], 1050 nM (active). For the same compound, the AC50 in assay [4] is 132 nM (active). The concentration for half-maximal inhibition (IC50) in assay [9] is 525 nM (active). Moreover, the fold change in [10] (stronger effect = lower value, cell number ratio, induced over uninduced) was 1.21 (inactive); in assay [10] (measured here: relative caspase fold change +Dox/-Dox) it was 0.488. Besides, the cell count in assay [10] (measured here: total cells with miR-34 induction, stronger effect = lower value) amounted to 1530; in assay [10] (measured here: total cells without miR-34 induction), 1260; in [11] it was 6240. The compound also came in with an SSMD in assay [11] of 2.71. The plate-normalised HSF1 focus index in assay [11] is 1.14 (inactive). The z-score in [12] (MELAS cybrid survival, CellTiter-Glo 48 h, stronger effect = higher value) was 1.14 (inactive); in assay [12] (Rieske KO mouse fibroblast survival, CellTiter-Glo 72 h), -0.489. Further, the viability (commonly a read-out of living cells in per cent, often relative to untreated cells) in assay [13] (at 0.000305 µM, OCI-C5x cells, with rucaparib 10 µM, 100% = cells with rucaparib alone) was 106% (inactive); in assay [13] (at 0.000305 µM, OCI-C5x cells, without rucaparib) it was 114% (inactive); in [13] (at 0.000305 µM, OCI-P5x cells, with rucaparib 20 µM, 100% = cells with rucaparib alone), 109% (inactive); in assay [13] (at 0.000305 µM, OCI-P5x cells, without rucaparib) it was 106% (inactive); in assay [13] (at 0.00122 µM, OCI-C5x cells, with rucaparib 10 µM, 100% = cells with rucaparib alone) it was 111% (inactive); in assay [13] (at 0.00122 µM, OCI-C5x cells, without rucaparib), 124% (inactive). In addition, the viability is 108% (inactive) in assay [13] (at 0.00122 µM, OCI-P5x cells, with rucaparib 20 µM, 100% = cells with rucaparib alone); 108% (inactive) in assay [13] (at 0.00122 µM, OCI-P5x cells, without rucaparib); 112% (inactive) in assay [13] (at 0.00488 µM, OCI-C5x cells, with rucaparib 10 µM, 100% = cells with rucaparib alone); 109% (inactive) in assay [13] (at 0.00488 µM, OCI-C5x cells, without rucaparib); 105% (inactive) in assay [13] (at 0.00488 µM, OCI-P5x cells, with rucaparib 20 µM, 100% = cells with rucaparib alone); 96.7% (active) in assay [13] (at 0.00488 µM, OCI-P5x cells, without rucaparib). Besides, the viability in assay [13] (at 0.0195 µM, OCI-C5x cells, with rucaparib 10 µM, 100% = cells with rucaparib alone) is 101% (inactive); in assay [13] (at 0.0195 µM, OCI-C5x cells, without rucaparib), 58.9% (active); in assay [13] (at 0.0195 µM, OCI-P5x cells, with rucaparib 20 µM, 100% = cells with rucaparib alone), 85.3% (active); in [13] (at 0.0195 µM, OCI-P5x cells, without rucaparib), 29.6% (active); in assay [13] (at 0.0781 µM, OCI-C5x cells, with rucaparib 10 µM, 100% = cells with rucaparib alone) it was 62.9% (active); in [13] (at 0.0781 µM, OCI-C5x cells, without rucaparib), 50.7% (active). In addition, the viability in [13] (at 0.0781 µM, OCI-P5x cells, with rucaparib 20 µM, 100% = cells with rucaparib alone) was 69.5% (active); in assay [13] (at 0.0781 µM, OCI-P5x cells, without rucaparib) it was 23.9% (active); in assay [13] (at 0.313 µM, OCI-C5x cells, with rucaparib 10 µM, 100% = cells with rucaparib alone), 40.7% (active); in [13] (at 0.313 µM, OCI-C5x cells, without rucaparib) it was 33.9% (active); in assay [13] (at 0.313 µM, OCI-P5x cells, with rucaparib 20 µM, 100% = cells with rucaparib alone), 58.7% (active); in [13] (at 0.313 µM, OCI-P5x cells, without rucaparib), 18.5% (active). The viability is 46.4% (active) in assay [13] (at 1.25 µM, OCI-C5x cells, with rucaparib 10 µM, 100% = cells with rucaparib alone); 34.1% (active) in assay [13] (at 1.25 µM, OCI-C5x cells, without rucaparib); 58.9% (active) in assay [13] (at 1.25 µM, OCI-P5x cells, with rucaparib 20 µM, 100% = cells with rucaparib alone); 17.4% (active) in assay [13] (at 1.25 µM, OCI-P5x cells, without rucaparib); 50.3% (active) in assay [13] (at 5 µM, OCI-C5x cells, with rucaparib 10 µM, 100% = cells with rucaparib alone); 32.6% (active) in assay [13] (at 5 µM, OCI-C5x cells, without rucaparib). For the same compound, the viability in [13] (at 5 µM, OCI-P5x cells, with rucaparib 20 µM, 100% = cells with rucaparib alone) was 49.4% (active); in [13] (at 5 µM, OCI-P5x cells, without rucaparib), 15.3% (active).
Regarding `COC(=O)Nc1ccc(-c2nc(N3CCOCC3)c3cnn(C4CCN(Cc5cccnc5)CC4)c3n2)cc1`, the AC50 in [1] was 5250 nM (active); in [5], 6620 nM (active); in [6], 235 nM (active); in assay [7], 6610 nM (active); in [3], 1480 nM (active); in [8], 14800 nM (active). For the same compound, the AC50 in assay [4] was 6610 nM (active). For the same compound, the IC50 in [9] was 13200 nM (active).
